PubChem BioAssay (NCI)
The panel holds about 83,000 compounds, 20% with a hit somewhere; the sample as a whole holds those more often.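 How to read the values: 0–100, growth inhibition (40 = 60% inhibited); 0, no net growth; -100 to 0, cell death (-40 = 40% of starting cells died; -100 = all dead).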 Calls of active or inactive are those of the source. How the source made its calls: active means growth percent below 10; inactive means the rest.

The compounds below were run on MDA-MB-468 breast (assay: NCI-60 one-dose screen, 48 h (100 = growth as untreated, 0 = no growth, -100 = all killed)). Settings: 10 µM unless noted.

**Q.** For `COC(=O)C1CCCN(S(=O)(=O)/N=C2\NC(=O)NC2=C(Cl)Cl)C1` (configuration not stated), which growth is on record?
**A.** Its growth is 32.8% (inactive).

**Q.** For `COc1ccc2[nH]c(C(=O)N3CCN(C(=O)OCc4ccc5c(Cl)cc(Cl)c(O)c5n4)CC3)cc2c1`, which growth is on record?
**A.** The growth was -76.5% (active).

**Q.** For `COc1cnc2c(c1)C(=O)c1c-2n(CCCN2CCOCC2)c(=O)c2cc(Cl)ccc12`, which growth is on record?
**A.** The growth was -1.98% (active).

**Q.** For `CCN(CC)CCC(=O)Nc1ccc(Cn2nnc3c2C(=O)c2nnn(Cc4ccc(NC(=O)CCN(CC)CC)cc4)c2C3=O)cc1`, which growth is on record?
**A.** Its growth is -66.4% (active).

**Q.** How did the growth turn out when `CC1(C)CCC[C@]23C(=O)O[C@](O)(C(=O)C4=C[C@@](C)(/C=C/CCCc5ccc6ccc7cccc8ccc5c6c78)CC[C@@]42O)[C@@H]13` was run?
**A.** The growth was -70% (active).

**Q.** With `N#CC(C#N)N=Nc1ccc(Br)cc1` as the compound, how does the growth read?
**A.** Its growth is 0.0168% (active).

**Q.** How did the growth turn out when `Cc1cc2c(cc1C)N(C(=O)CCl)CC(=O)N2` was run?
**A.** The growth was -12.6% (active).

**Q.** How did the growth turn out when `CCCCCCCC(=O)OCC/C=C/C1OC1C1OC(=O)/C=C\C=C\C(=O)N(C(C)=O)C(=O)/C=C(/C)CCC2OC2C1OC(=O)NC(C)=O` (configuration not stated) was run?
**A.** The growth was -3.75% (active).

**Q.** With `O=c1oc2ccc(Cl)cc2c(=O)n1-c1cc(C(F)(F)F)cc(C(F)(F)F)c1` as the compound, how does the growth read?
**A.** Its growth is -8.67% (active).

**Q.** Which growth does the source give for `COc1cc(/C=C/C(=O)c2ccc(Cl)cc2)ccc1OS(=O)(=O)c1ccc(C)cc1` here?
**A.** Its growth is 99.7% (inactive).

**Q.** `C=CC(=O)N(C)[C@H]1C[C@H]2OC(C)(C1OC)n1c3ccccc3c3c4c(c5c6ccccc6n2c5c31)C(=O)NC4` (some centres not stated) was tested. Which growth did it give?
**A.** The growth was -52.4% (active).

**Q.** For `COc1ccccc1NC(=O)c1ccc(/C=C/C(=O)c2nccn2C)cc1`, which growth is on record?
**A.** The growth was -40.7% (active).

**Q.** `COc1ccc(/C=N/C2=C(C#N)C(c3ccccc3)c3c(ccc4ccccc34)O2)cc1` (configuration not stated) was tested. Which growth did it give?
**A.** The growth was -3.92% (active).

**Q.** How did the growth turn out when `Cc1ccc(NC(=O)N/C(N)=N/c2nc(=O)c3ccccc3s2)cc1` was run?
**A.** The growth was 89.9% (inactive).

**Q.** Which growth does the source give for `NC(=O)NCCCC(N)C(=O)O` (configuration not stated) here?
**A.** Its growth is 107% (inactive).

**Q.** Which growth does the source give for `NS(=O)(=O)c1ccc(N=Nc2ccc(-c3nn4cc(-c5ccccc5)nc4s3)cc2)cc1` here?
**A.** Its growth is 100% (inactive).

**Q.** How did the growth turn out when `CC#CC#Cc1cccc(=O)o1` was run?
**A.** The growth was 29.3% (inactive).

**Q.** With `Cc1cc2c(cc1C)[n+](Cc1ccc3ccccc3c1)cn2Cc1ccc2ccccc2c1` as the compound, how does the growth read?
**A.** The growth was -76.4% (active).

**Q.** For `COc1cc(CNC(=O)Cc2ccccc2)ccc1OCc1cn(-c2ccc(F)cc2)nn1`, which growth is on record?
**A.** Its growth is 99.8% (inactive).

**Q.** With `Cc1[nH]c(C(=O)Nc2ccc(C(=O)N3CCNCC3)cc2OC(C)C)c(Cl)c1Cl` as the compound, how does the growth read?
**A.** Its growth is 64.8% (inactive).

**Q.** `CC(C)=CCc1c2c(c(O)c3c1O[C@]14C(=C[C@@H]5C[C@H]1C(C)(C)O[C@@]4(C/C=C(/C)C(=O)O)C5=O)C3=O)CC(O)C(C)(C)O2` (some centres not stated) was tested. Which growth did it give?
**A.** Its growth is -55.7% (active).

**Q.** For `NC(CCCC(N)C(=O)c1ccccc1)C(=O)O` (configuration not stated), which growth is on record?
**A.** Its growth is 113% (inactive).

**Q.** How did the growth turn out when `COc1cc2oc(-c3cccc(NC(=O)Nc4ccc5c(c4)OCO5)c3)cc(=O)c2c(OC)c1OC` was run?
**A.** Its growth is 75.2% (inactive).

**Q.** For `O=C(CC1Sc2ccccc2NC1=O)NNc1cccc(Cl)c1Cl` (configuration not stated), which growth is on record?
**A.** Its growth is 95.2% (inactive).

**Q.** With `O=C(/C=C/c1cccc(O)c1)c1cccc(-n2cc(-c3ccccc3)[nH]c2=O)c1` as the compound, how does the growth read?
**A.** The growth was 73.4% (inactive).

**Q.** `O=C(Nc1cccc(Cn2c(=O)[nH]c3ccc(Oc4ncccn4)cc3c2=O)c1)c1cccc(F)c1` was tested. Which growth did it give?
**A.** Its growth is 49.8% (inactive).

**Q.** For `CC(=O)N1N=C(c2cc3ccccc3oc2=O)CC1c1cn(-c2ccccc2)nc1-c1ccc(C)cc1` (configuration not stated), which growth is on record?
**A.** The growth was 94.6% (inactive).

**Q.** `O=S(=O)(NCCNc1nccc(-c2c(-c3cccc(O)c3)nc3occn23)n1)c1ccc(Cl)cc1` was tested. Which growth did it give?
**A.** The growth was 97.9% (inactive).

**Q.** Which growth does the source give for `C=C1C(=O)O[C@H]2[C@H]1CC/C(C=Nc1c(N)cc(C(F)(F)F)cc1Br)=C\CC[C@@]1(C)O[C@@H]21` here?
**A.** Its growth is -16.6% (active).

**Q.** Which growth does the source give for `COc1cc(/C=C/C(=O)c2ccc(Nc3ncnc4cc(OC)c(OC)cc34)cc2)cc(OC)c1` here?
**A.** Its growth is 101% (inactive).

**Q.** `COc1cccc(CNC(=O)c2cccc(C3CC(=O)c4c(cc(OC)c(OC)c4OC)O3)c2)c1` (configuration not stated) was tested. Which growth did it give?
**A.** Its growth is 20.5% (inactive).

**Q.** For `C#Cc1cccc(Nc2ncnc3cc(OC)c(OCCCCCCC(=O)NO)cc23)c1`, which growth is on record?
**A.** Its growth is -44.4% (active).

**Q.** Which growth does the source give for `CCCC[P+](c1ccccc1)(c1ccccc1)c1ccccc1` here?
**A.** The growth was -6.92% (active).

**Q.** With `Cn1cc(-c2csc(-c3c[nH]c4ccc(Br)cc34)n2)c2ccnc(Cl)c21` as the compound, how does the growth read?
**A.** Its growth is 14% (inactive).

**Q.** Which growth does the source give for `CC1C(=O)c2ccccc2CC1C(=O)O` (configuration not stated) here?
**A.** Its growth is 118% (inactive).

**Q.** With `Clc1ccc(I)c2ccccc12` as the compound, how does the growth read?
**A.** The growth was 107% (inactive).

**Q.** `CC1(C)N=C(N)N=C(N)N1c1cccc(CN)c1` was tested. Which growth did it give?
**A.** Its growth is 84.8% (inactive).
